Article PMC11006913

Experiments:
Experiment in all cases: PBM; 200 nM protein, PBS
Settings in all cases: dsDNA, one strand shown
[1] = target: HESX1 (Homo sapiens, UniProt Q9UBX0 95-180, R165K)
[2] = target: SHOX (Homo sapiens, UniProt O15266 103-189)
[3] = target: ALX4 (Homo sapiens, UniProt Q9H161 200-286, Q225E)
[4] = target: HESX1 (Homo sapiens, UniProt Q9UBX0 95-180)
[5] = target: MSX2 (Homo sapiens, UniProt P35548 130-214, R199I)
[6] = target: ALX1 (Homo sapiens, UniProt Q15699 118-204, L144V)
Sequence of ALX1 (Homo sapiens, UniProt Q15699 118-204, L144V) (Q15699 118-204 L144V): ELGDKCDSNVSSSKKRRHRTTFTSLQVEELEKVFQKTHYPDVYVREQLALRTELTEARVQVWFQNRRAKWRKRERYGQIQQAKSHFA

[7] = target: ALX3 (Homo sapiens, UniProt O95076 139-225, N203Q)
Sequence of ALX3 (Homo sapiens, UniProt O95076 139-225, N203Q) (O95076 139-225 N203Q): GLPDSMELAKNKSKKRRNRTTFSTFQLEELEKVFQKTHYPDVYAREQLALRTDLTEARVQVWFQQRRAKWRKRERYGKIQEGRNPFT

[8] = target: SHOX (Homo sapiens, UniProt O15266 103-189, R173C)
Sequence of SHOX (Homo sapiens, UniProt O15266 103-189, R173C) (O15266 103-189 R173C): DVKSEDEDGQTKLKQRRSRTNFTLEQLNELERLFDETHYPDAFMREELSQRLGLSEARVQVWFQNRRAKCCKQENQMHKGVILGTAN

[9] = target: ALX1 (Homo sapiens, UniProt Q15699 118-204, L144R)
Sequence of ALX1 (Homo sapiens, UniProt Q15699 118-204, L144R) (Q15699 118-204 L144R): as the sequence (Q15699 118-204 L144V) above, with V27R counted along it

[10] = target: ALX3 (Homo sapiens, UniProt O95076 139-225)
Sequence of ALX3 (Homo sapiens, UniProt O95076 139-225) (O95076 139-225): as the sequence (O95076 139-225 N203Q) above, with Q65N counted along it

[11] = target: PROP1 (Homo sapiens, UniProt O75360 56-141)
Sequence of PROP1 (Homo sapiens, UniProt O75360 56-141) (O75360 56-141): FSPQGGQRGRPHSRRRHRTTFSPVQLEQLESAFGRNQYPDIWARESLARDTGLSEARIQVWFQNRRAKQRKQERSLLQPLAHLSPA

[12] = target: HESX1 (Homo sapiens, UniProt Q9UBX0 95-180, R109Q)
Sequence of HESX1 (Homo sapiens, UniProt Q9UBX0 95-180, R109Q) (Q9UBX0 95-180 R109Q): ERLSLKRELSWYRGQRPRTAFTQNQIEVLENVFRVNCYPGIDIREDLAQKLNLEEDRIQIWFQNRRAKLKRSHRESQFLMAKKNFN

[13] = target: PROP1 (Homo sapiens, UniProt O75360 56-141, R99H)
Sequence of PROP1 (Homo sapiens, UniProt O75360 56-141, R99H) (O75360 56-141 R99H): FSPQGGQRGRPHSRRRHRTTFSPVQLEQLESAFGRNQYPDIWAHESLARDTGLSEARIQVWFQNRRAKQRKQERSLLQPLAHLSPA

[14] = target: ALX3 (Homo sapiens, UniProt O95076 139-225, L168Q)
Sequence of ALX3 (Homo sapiens, UniProt O95076 139-225, L168Q) (O95076 139-225 L168Q): as the sequence (O95076 139-225 N203Q) above, with L30Q, Q65N counted along it

[15] = target: HESX1 (Homo sapiens, UniProt Q9UBX0 95-180, P111T)
Sequence of HESX1 (Homo sapiens, UniProt Q9UBX0 95-180, P111T) (Q9UBX0 95-180 P111T): as the sequence (Q9UBX0 95-180 R109Q) above, with Q15R, P17T counted along it

[16] = target: ALX3 (Homo sapiens, UniProt O95076 139-225, L168V)
Sequence of ALX3 (Homo sapiens, UniProt O95076 139-225, L168V) (O95076 139-225 L168V): as the sequence (O95076 139-225 N203Q) above, with L30V, Q65N counted along it

[17] = target: PROP1 (Homo sapiens, UniProt O75360 56-141, F88S)
Sequence of PROP1 (Homo sapiens, UniProt O75360 56-141, F88S) (O75360 56-141 F88S): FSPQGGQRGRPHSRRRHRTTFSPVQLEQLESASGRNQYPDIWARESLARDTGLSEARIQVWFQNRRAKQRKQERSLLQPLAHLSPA

[18] = target: HESX1 (Homo sapiens, UniProt Q9UBX0 95-180, F115L)
Sequence of HESX1 (Homo sapiens, UniProt Q9UBX0 95-180, F115L) (Q9UBX0 95-180 F115L): as the sequence (Q9UBX0 95-180 R109Q) above, with Q15R, F21L counted along it

[19] = target: ALX1 (Homo sapiens, UniProt Q15699 118-204)
Sequence of ALX1 (Homo sapiens, UniProt Q15699 118-204) (Q15699 118-204): as the sequence (Q15699 118-204 L144V) above, with V27L counted along it

[20] = target: ALX3 (Homo sapiens, UniProt O95076 139-225, N203S)
Sequence of ALX3 (Homo sapiens, UniProt O95076 139-225, N203S) (O95076 139-225 N203S): as the sequence (O95076 139-225 N203Q) above, with Q65S counted along it

Sequence of ALX4 (Q9H161 200-286 Q225E): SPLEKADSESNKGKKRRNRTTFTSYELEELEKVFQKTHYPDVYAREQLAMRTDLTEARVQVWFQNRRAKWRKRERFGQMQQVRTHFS
Sequence of HESX1 (Homo sapiens, UniProt Q9UBX0 95-180) (Q9UBX0 95-180): as the sequence (Q9UBX0 95-180 R109Q) above, with Q15R counted along it
Sequence of MSX2 (P35548 130-214 R199I): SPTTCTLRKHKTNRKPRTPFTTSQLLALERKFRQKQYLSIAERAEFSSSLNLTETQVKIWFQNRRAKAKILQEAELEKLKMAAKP
Sequence of SHOX (Homo sapiens, UniProt O15266 103-189) (O15266 103-189): as the sequence (O15266 103-189 R173C) above, with C71R counted along it
Sequence of HESX1 (Homo sapiens, UniProt Q9UBX0 95-180, R165K) (Q9UBX0 95-180 R165K): as the sequence (Q9UBX0 95-180 R109Q) above, with Q15R, R71K counted along it

Row | Sequence | binding signal [1] | binding signal [2] | binding signal [3] | binding signal [4] | binding signal [5] | binding signal [6] | binding signal [7] | binding signal [8] | binding signal [9] | binding signal [10] | binding signal [11] | binding signal [12] | binding signal [13] | binding signal [14] | binding signal [15] | binding signal [16] | binding signal [17] | binding signal [18] | binding signal [19] | binding signal [20]
1 | GCTAATTA | 13.8 upbm affinity estimate (log intensity, higher = more binding, comparable within an allelic series) | 13.5 upbm affinity estimate (log intensity, higher = more binding, comparable within an allelic series) | 14.4 upbm affinity estimate (log intensity, higher = more binding, comparable within an allelic series) | 13.6 upbm affinity estimate (log intensity, higher = more binding, comparable within an allelic series) | 13.5 upbm affinity estimate (log intensity, higher = more binding, comparable within an allelic series) | 12.4 upbm affinity estimate (log intensity, higher = more binding, comparable within an allelic series) | 8.53 upbm affinity estimate (log intensity, higher = more binding, comparable within an allelic series) | 10.9 upbm affinity estimate (log intensity, higher = more binding, comparable within an allelic series) | 12 upbm affinity estimate (log intensity, higher = more binding, comparable within an allelic series) | 13 upbm affinity estimate (log intensity, higher = more binding, comparable within an allelic series) | 12.1 upbm affinity estimate (log intensity, higher = more binding, comparable within an allelic series) | 10.5 upbm affinity estimate (log intensity, higher = more binding, comparable within an allelic series) | 12.3 upbm affinity estimate (log intensity, higher = more binding, comparable within an allelic series) | 11.4 upbm affinity estimate (log intensity, higher = more binding, comparable within an allelic series) | 12.4 upbm affinity estimate (log intensity, higher = more binding, comparable within an allelic series) | 11.2 upbm affinity estimate (log intensity, higher = more binding, comparable within an allelic series) | 8.03 upbm affinity estimate (log intensity, higher = more binding, comparable within an allelic series) | 8.29 upbm affinity estimate (log intensity, higher = more binding, comparable within an allelic series) | 13.1 upbm affinity estimate (log intensity, higher = more binding, comparable within an allelic series) | 8.71 upbm affinity estimate (log intensity, higher = more binding, comparable within an allelic series)
2 | CTTAATTA | 13.6 upbm affinity estimate (log intensity, higher = more binding, comparable within an allelic series) | 13.2 upbm affinity estimate (log intensity, higher = more binding, comparable within an allelic series) | 14.3 upbm affinity estimate (log intensity, higher = more binding, comparable within an allelic series) | 13.4 upbm affinity estimate (log intensity, higher = more binding, comparable within an allelic series) | 13.1 upbm affinity estimate (log intensity, higher = more binding, comparable within an allelic series) | 12.3 upbm affinity estimate (log intensity, higher = more binding, comparable within an allelic series) | 8.7 upbm affinity estimate (log intensity, higher = more binding, comparable within an allelic series) | 10.8 upbm affinity estimate (log intensity, higher = more binding, comparable within an allelic series) | 11.9 upbm affinity estimate (log intensity, higher = more binding, comparable within an allelic series) | 12.9 upbm affinity estimate (log intensity, higher = more binding, comparable within an allelic series) | 12.1 upbm affinity estimate (log intensity, higher = more binding, comparable within an allelic series) | 10.5 upbm affinity estimate (log intensity, higher = more binding, comparable within an allelic series) | 12.1 upbm affinity estimate (log intensity, higher = more binding, comparable within an allelic series) | 11.4 upbm affinity estimate (log intensity, higher = more binding, comparable within an allelic series) | 12.3 upbm affinity estimate (log intensity, higher = more binding, comparable within an allelic series) | 11.1 upbm affinity estimate (log intensity, higher = more binding, comparable within an allelic series) | 8.21 upbm affinity estimate (log intensity, higher = more binding, comparable within an allelic series) | 8.38 upbm affinity estimate (log intensity, higher = more binding, comparable within an allelic series) | 12.9 upbm affinity estimate (log intensity, higher = more binding, comparable within an allelic series) | 8.85 upbm affinity estimate (log intensity, higher = more binding, comparable within an allelic series)
3 | GGTAATTA | 13.1 upbm affinity estimate (log intensity, higher = more binding, comparable within an allelic series) | 12.7 upbm affinity estimate (log intensity, higher = more binding, comparable within an allelic series) | 13.9 upbm affinity estimate (log intensity, higher = more binding, comparable within an allelic series) | 13.2 upbm affinity estimate (log intensity, higher = more binding, comparable within an allelic series) | 13.3 upbm affinity estimate (log intensity, higher = more binding, comparable within an allelic series) | 12.1 upbm affinity estimate (log intensity, higher = more binding, comparable within an allelic series) | 8.47 upbm affinity estimate (log intensity, higher = more binding, comparable within an allelic series) | 10 upbm affinity estimate (log intensity, higher = more binding, comparable within an allelic series) | 11.8 upbm affinity estimate (log intensity, higher = more binding, comparable within an allelic series) | 12.8 upbm affinity estimate (log intensity, higher = more binding, comparable within an allelic series) | 11.9 upbm affinity estimate (log intensity, higher = more binding, comparable within an allelic series) | 9.54 upbm affinity estimate (log intensity, higher = more binding, comparable within an allelic series) | 11.8 upbm affinity estimate (log intensity, higher = more binding, comparable within an allelic series) | 11 upbm affinity estimate (log intensity, higher = more binding, comparable within an allelic series) | 11.7 upbm affinity estimate (log intensity, higher = more binding, comparable within an allelic series) | 10.7 upbm affinity estimate (log intensity, higher = more binding, comparable within an allelic series) | 7.94 upbm affinity estimate (log intensity, higher = more binding, comparable within an allelic series) | 8.04 upbm affinity estimate (log intensity, higher = more binding, comparable within an allelic series) | 12.8 upbm affinity estimate (log intensity, higher = more binding, comparable within an allelic series) | 8.62 upbm affinity estimate (log intensity, higher = more binding, comparable within an allelic series)
4 | TTAATTAA | 13.7 upbm affinity estimate (log intensity, higher = more binding, comparable within an allelic series) | 13.3 upbm affinity estimate (log intensity, higher = more binding, comparable within an allelic series) | 14.7 upbm affinity estimate (log intensity, higher = more binding, comparable within an allelic series) | 13.6 upbm affinity estimate (log intensity, higher = more binding, comparable within an allelic series) | 13.1 upbm affinity estimate (log intensity, higher = more binding, comparable within an allelic series) | 12.3 upbm affinity estimate (log intensity, higher = more binding, comparable within an allelic series) | 8.75 upbm affinity estimate (log intensity, higher = more binding, comparable within an allelic series) | 11.2 upbm affinity estimate (log intensity, higher = more binding, comparable within an allelic series) | 11.9 upbm affinity estimate (log intensity, higher = more binding, comparable within an allelic series) | 13 upbm affinity estimate (log intensity, higher = more binding, comparable within an allelic series) | 12.3 upbm affinity estimate (log intensity, higher = more binding, comparable within an allelic series) | 11.2 upbm affinity estimate (log intensity, higher = more binding, comparable within an allelic series) | 12.4 upbm affinity estimate (log intensity, higher = more binding, comparable within an allelic series) | 11.7 upbm affinity estimate (log intensity, higher = more binding, comparable within an allelic series) | 12.6 upbm affinity estimate (log intensity, higher = more binding, comparable within an allelic series) | 11.6 upbm affinity estimate (log intensity, higher = more binding, comparable within an allelic series) | 8.42 upbm affinity estimate (log intensity, higher = more binding, comparable within an allelic series) | 8.85 upbm affinity estimate (log intensity, higher = more binding, comparable within an allelic series) | 12.9 upbm affinity estimate (log intensity, higher = more binding, comparable within an allelic series) | 8.98 upbm affinity estimate (log intensity, higher = more binding, comparable within an allelic series)
